This is a sample that favours compounds with a hit; in the whole collection about 1.7% have one here.
Plk1 PBD FP – Plk1 polo box domain binding inhibitors, primary screen, biochemical, fluorescence polarization. Plk1 PBD phosphopeptide binding. AID 693, 2007. hit rate 0.13% among 97,000. inhibition, %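 (tested at about 20 µM)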; in the data active means inhibition above about 34%, passing the limit was not always enough
PLK1 kinase inh – human PLK1 kinase inhibitors, primary screen, biochemical, TR-FRET. recombinant PLK1 kinase, TR-FRET peptide phosphorylation. hit rate 0.53% among 97,000. AID 619, 2007. Serine/threonine-protein kinase PLK1 (Homo sapiens), P53350. inhibition, % at 10 µM;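 active means inhibition of 50% or more in the single-concentration screen; inactive means inhibition below 50%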;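 further: 0% = DMSO max control and 100% = H-89 dihydrochloride min control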
LYP inh 2 – PTPN22 phosphatase inhibitors, primary screen, biochemical, DiFMUP fluorescence, 2 µM; hit rate 0.21% among 96,000; inhibition, % at 2 µM; recombinant LYP catalytic domain; AID 640, 2007; Tyrosine-protein phosphatase non-receptor type 22 (Homo sapiens), Q9Y2R2;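 active means inhibition at 2 µM at or above a set limit, the screen mean plus 3 SD, cut at about 24% in these data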;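 further: 0% = DMSO with enzyme and 100% = enzyme fully blocked by orthovanadate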
Target sequence (Q9Y2R2 whole entry, looked up, the tested form may be a part): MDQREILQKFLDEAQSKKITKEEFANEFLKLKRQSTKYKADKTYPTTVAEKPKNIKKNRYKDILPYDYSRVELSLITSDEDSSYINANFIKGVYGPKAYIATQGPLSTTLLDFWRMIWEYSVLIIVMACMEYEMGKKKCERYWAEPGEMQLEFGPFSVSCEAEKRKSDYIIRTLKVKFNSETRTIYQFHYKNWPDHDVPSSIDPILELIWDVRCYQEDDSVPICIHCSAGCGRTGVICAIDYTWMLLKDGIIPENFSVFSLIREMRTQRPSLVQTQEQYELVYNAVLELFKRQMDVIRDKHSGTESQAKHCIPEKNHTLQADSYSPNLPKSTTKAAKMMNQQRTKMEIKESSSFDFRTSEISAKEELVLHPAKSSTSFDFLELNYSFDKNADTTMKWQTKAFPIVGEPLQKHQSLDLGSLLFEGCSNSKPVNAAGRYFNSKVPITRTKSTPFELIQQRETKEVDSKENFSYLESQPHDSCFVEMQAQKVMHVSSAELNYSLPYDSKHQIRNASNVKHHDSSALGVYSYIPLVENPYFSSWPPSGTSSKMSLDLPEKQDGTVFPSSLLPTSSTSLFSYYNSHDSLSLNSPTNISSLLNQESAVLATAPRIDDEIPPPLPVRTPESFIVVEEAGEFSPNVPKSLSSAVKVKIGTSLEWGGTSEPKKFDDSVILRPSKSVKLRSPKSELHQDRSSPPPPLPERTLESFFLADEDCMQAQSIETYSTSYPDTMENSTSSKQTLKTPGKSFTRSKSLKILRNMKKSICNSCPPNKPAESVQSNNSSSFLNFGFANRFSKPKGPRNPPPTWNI
FAK blocker – FAK kinase inhibitors, primary screen, biochemical. AID 727, 2007. biochemical FAK kinase activity assay. inhibition, %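 (tested at 7 µM)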. hit rate 0.84% among 97,000. Focal adhesion kinase 1 (Homo sapiens), Q05397;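 further: 0% = DMSO and 100% = reference compound high control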
EphB4 ephrin blk – EphB4-ephrin-B2 interaction antagonists, primary screen, biochemical, TNYL-RAW peptide probe, fluorescence polarization. Ephrin type-B receptor 4 (Homo sapiens), P54760. EphB4 LBD / TNYL-RAW-Alexa532 peptide. inhibition, % at 7 µM. hit rate 0.15% among 97,000. AID 720, 2007;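 active means inhibition above the screen-wide mean inhibition plus 3 SD, cut at about 15% in these data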;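 further: 0% = DMSO wells and 100% = excess unlabeled TNYL-RAW peptide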
PTPN22 act – LYP phosphatase activators, primary screen, biochemical, DiFMUP fluorescence, 2 µM; hit rate 0.11% among 96,000; activation, % at 2 µM; recombinant LYP; 0 = plate median, 100 = signal doubled; Tyrosine-protein phosphatase non-receptor type 22 (Homo sapiens), Q9Y2R2;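 active means activation at 2 µM above a set limit, the mean plus 5 SD, cut at about 37% in these data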
FAK inh conf – FAK kinase inhibitors, retest, confirmation, biochemical; shares compounds with FAK blocker; FAK kinase biochemical inhibition assay; inhibition, % at 7 µM; hit rate 28% among 750; AID 794, 2007
Numbers without * were called inactive; · = no result given. Unless noted, no stated cut-off is given here; in the data, active means inhibition above about 19%; inactive means the rest.

SMILES | Plk1 PBD FP | PLK1 kinase inh | LYP inh 2 | FAK blocker | EphB4 ephrin blk | PTPN22 act | FAK inh conf
CN1CCN(S(=O)(=O)c2ccc(NC(=O)Cc3cccs3)cc2)CC1 | -4 | -17 | -24 | 0 | -6 | 21 | ·
CCOC(=O)C1CCN(C(=O)Nc2ccc3nc(-c4ccco4)c(-c4ccco4)nc3c2)CC1 | -6 | 8 | 3 | 93* | 4 | -4 | 5
COc1cc(CC(=O)Nc2ccc(S(=O)(=O)N(C)C)cc2)cc(OC)c1OC | 12 | -8 | -6 | 2 | -6 | 4 | ·
CCCNS(=O)(=O)c1ccc(OCC(=O)NCc2ccc3c(c2)OCO3)cc1 | 7 | -4 | 3 | 3 | -2 | 1 | ·
CCn1c(C)cc(/C=C2\SC(=O)N(CC(=O)Nc3ccc(C)c(C)c3)C2=O)c1C | 18 | -9 | 4 | -3 | -2 | -2 | ·
O=c1c(/C=N/O)c(Nc2ccccc2)nc2ccccn12 | 3 | 5 | -6 | 50* | -9 | 3 | 31*
Cc1nc(NCc2ccco2)c2oc3ccccc3c2n1 | 5 | -5 | 4 | 24* | -2 | -6 | 8
Cc1nnc(SCc2ccccc2F)n1NCc1cccs1 | -22 | -17 | -6 | -1 | 7 | 2 | ·
CCCC(=O)Nc1nc2nc(-c3ccccc3)cc(-c3ccccc3)n2n1 | -13 | -6 | 9 | 2 | -3 | -6 | ·
O=C1NC(=O)[C@@H]2C3c4ccccc4C=CN3[C@H](C(=O)c3cccs3)[C@H]12 (some centres undefined) | -15 | -6 | -3 | 20* | -9 | 0 | 12
COCCNC(=O)C(c1ccc(C)o1)N(C(=O)c1snc(C(N)=O)c1N)c1cccc(C)c1 (centres undefined) | -35 | -2 | -4 | 20* | 0 | 1 | 6
CCS(=O)CCSc1nc2ccccc2s1 (centres undefined) | 3 | -9 | -7 | 3 | 7 | 9 | ·
Cc1cccn2c(=O)c(C=Nc3ccccc3)c(NCc3ccco3)nc12 | -25 | 20 | -10 | 24* | 1 | 6 | 4
CCOc1ccc(-c2cc(NC(=O)Cn3ncc4c3-c3ccccc3OC4)on2)cc1OCC | 14 | 49 | · | -1 | -6 | · | ·
Cc1cc2nnc(SC3CCCCN(C(=O)c4ccc(F)cc4)C3=O)n2c2ccccc12 (centres undefined) | -7 | -2 | 9 | 19 | 4 | -10 | ·
Cc1ccc2cc3cc(C(=O)NCc4ccco4)oc3nc2c1 | 2 | -8 | -10 | 21* | -5 | 8 | 5
O=C(NNc1ccccc1[N+](=O)[O-])Nc1ccccc1 | -9 | -3 | 1 | 21* | -1 | 2 | 17
Cc1cc(C)n(C(=O)CCCCCCCCC(=O)n2nc(C)cc2C)n1 | -8 | -12 | 6 | -2 | -5 | -3 | ·
Cc1cc([N+](=O)[O-])c2[nH]c(C(=O)N/N=C/c3ccccc3C(=O)O)c(-c3ccccc3)c2c1 | 6 | -6 | 4 | 29* | 2 | -6 | -5
CC(C)(C)n1nc(-c2ccc(F)cc2)c2c(N)ncnc21 | -15 | 4 | -3 | 32* | 9 | 1 | 8
COc1cccc(C(=O)NC2CC3CCCC(C2)N3CC(=O)Nc2ccccc2)c1 (centres undefined) | 11 | 8 | -5 | 22* | 6 | 3 | 7
CCOC(=O)Cn1c(S(=O)(=O)Cc2ccc(F)cc2)nc(-c2ccccc2)c1-c1ccccc1 | 16 | -14 | 13 | 2 | 6 | -9 | ·
CCc1nc(SCC(=O)NNC(=O)C2CCCCC2)c2ccccc2n1 | 2 | -9 | -6 | 36* | -4 | 10 | 20*
COc1ccc(/C=N/NC(=O)c2ccn[nH]2)cc1COc1ccc(Cl)cc1Cl | 13 | -10 | 8 | 21* | 3 | -4 | 8
Clc1ccc2[nH]c3c(NCC4CCCO4)ncnc3c2c1 (centres undefined) | -11 | 4 | 11 | 22* | 7 | -12 | 10
SMILES | Plk1 PBD FP | PLK1 kinase inh | LYP inh 2 | FAK blocker | EphB4 ephrin blk | PTPN22 act | FAK inh conf
O=C1NC(=S)N/C1=C\c1cccc([N+](=O)[O-])c1 | 0 | 28 | 2 | 0 | -5 | 0 | ·
COC(=O)c1sc2cnccc2c1N | 3 | 31 | -2 | 24* | 7 | 2 | 5
CCOc1ccc(C(=O)Nc2cccc(-c3cc4ccccc4oc3=O)c2)cc1[N+](=O)[O-] | -15 | -15 | -9 | 30* | -9 | 12 | 13
CCCOc1ccc(C(C)=O)cc1CSc1nc(O)cc(=O)[nH]1 | 6 | 3 | -7 | 2 | -3 | 8 | ·
COc1ccc(-n2c(=O)c3c4c(sc3n3c(C)nnc23)CC(C)CC4)cc1 (centres undefined) | -10 | -11 | -8 | 1 | 1 | 2 | ·
COC(=O)/C(=C/Nc1ccc(O)cc1)[N+](=O)[O-] | -6 | 3 | 13 | 38* | 5 | -12 | -3
COC(=O)c1ccc(NC(=O)C2CCCCC2C(=O)O)cc1 (centres undefined) | 15 | -12 | 10 | 0 | 0 | -5 | ·
CC(C)CN(C(=O)COC(=O)c1cc2c(s1)CCC2)C1CCS(=O)(=O)C1 (centres undefined) | -19 | -1 | 7 | 30* | 7 | -9 | 9
COc1ccc(-c2nnc(-c3cc4ccccc4oc3=O)o2)cc1 | -12 | -6 | -4 | -1 | 3 | 3 | ·
Cc1nn(C)c(Oc2ccc(Cl)cc2)c1C(=O)Nc1ccc(F)cc1F | -3 | -8 | 18 | -5 | 3 | -15 | ·
O=C(ONc1ccc(N=NC(=O)c2ccccc2O)cc1)c1ccccc1 | -24 | -8 | 1 | 80* | 4 | -3 | 22*
Oc1ccc2ccccc2c1C=Nc1ccc(N2CCOCC2)cc1 | -33 | 3 | 2 | 46* | 4 | -1 | 49*
O=C1C(NS(=O)(=O)c2cccs2)=C(N2CCN(c3cccc(C(F)(F)F)c3)CC2)C(=O)c2ccccc21 | -21 | -5 | 0 | 1 | 2 | 1 | ·
CCN(C(=O)CN1CCN(c2ccc(OC)cc2)CC1)c1c(N)n(Cc2ccccc2)c(=O)[nH]c1=O | -10 | -6 | -10 | -1 | -4 | 8 | ·
CC1(c2ccc3noc(-c4ccc(F)cc4)c3c2)OCCO1 | -3 | -33 | 0 | 1 | -2 | 2 | ·
O=C(Nc1ccccc1N1CCCC1)c1ccco1 | -7 | -9 | 3 | 2 | -7 | -2 | ·
C=C(C)CN(CC)C(=O)COc1ccc(S(=O)(=O)Nc2ccc(OC)cc2)cc1 | 13 | -16 | -2 | 30* | 0 | 0 | 0
Cc1ccc(-c2nc(N)c3c(-c4ccc(C)cc4)nn(C(C)(C)C)c3n2)cc1 | 2 | -16 | -16 | 9 | 14 | 13 | ·
Cc1ccc2nc(NC(=S)NC(=O)c3ccc(OC(C)C)cc3)sc2c1 | · | -16 | · | · | · | · | ·
Cc1n(CC(O)COC2CCCCC2)c2ccccc2[n+]1C (centres undefined) | -15 | -6 | -6 | 1 | 0 | 4 | ·
